Results from PubChem BioAssay AID463173 (ICCB-Longwood Screening Facility, Harvard Medical School, 2010).
In all, about 52,000 compounds went through this assay and about 4,300 (8.3%) were called active. This is one part of a sample in which actives are shown more often than they occur. Unmarked numbers belong to inactive results. Cut-off read from the data, not from the text of the source: active = survival mostly below about 52% (no sharp cut-off); inactive = mostly above about 56%.

Tested on: DeltatarO mutant
Test: growth inhibition of S. aureus wild type versus tarO mutant, primary screen, teichoic acid synthesis inhibitors, RN4220, OD600 (AID 463173)
Conditions: OD600, 18 h, hits give low values, screened at 18.75 µg/mL (by protocol)

Row | Structure (SMILES) | survival
1 | Cc1cccc(N2CCN(C3(c4ccccc4)C(=O)c4ccccc4C3=O)CC2)c1C | 79%
2 | CC(C)NC(=O)Cn1nnc(-c2ccc(Cl)cc2)n1 | 82%
3 | O=C(CSc1nc(-c2cccc(F)c2)[nH]c1-c1ccccc1)Nc1ccc2c(c1)OCO2 | 32% (active)
4 | COCc1[nH]nc2c1C(c1ccc(F)c(F)c1)C(C#N)=C(N)O2 (configuration not stated) | 74%
5 | CCOC(=O)c1c(C)[nH]c(C)c1S(=O)(=O)NCC(=O)Nc1ccc(CC)cc1 | 96%
6 | O=c1oc2ccc3ccccc3c2cc1-c1nnc(Nc2ccccc2)s1 | 84%
7 | Cc1ccc2nc(-c3ccccc3O)c(Nc3ccccc3C)n2c1 | 92%
8 | COc1cn(CC(=O)Nc2cccc(C)c2)c(CN2CCCCC2)cc1=O | 85%
9 | COC(=O)c1ccccc1NC(=O)c1cc2ccccn2n1 | 73%
10 | O=C(c1cccc(Cl)c1)N1CCC(c2nc3c(nnn3Cc3ccc(F)cc3F)c(=O)[nH]2)CC1 | 11% (active)
11 | CCCCN(CC)C(=O)c1c[nH]c2ccc(S(=O)(=O)N(C)c3ccc(Cl)cc3)cc2c1=O | 95%
12 | CC1CCN(c2nc3ccccc3nc2C(F)(F)F)CC1 | 75%
13 | CCN1c2ccccc2-c2nc(SCC(=O)NCc3ccc(Cl)cc3)ncc2S1(=O)=O | 46% (active)
14 | COc1ccc(Cn2c(=O)c3oc4ccccc4c3n(Cc3cccc(C(F)(F)F)c3)c2=O)cc1 | 73%
15 | Cc1ccc(-c2onc(C)c2C)cc1S(=O)(=O)NCc1ccc(N(C)C)cc1 | -2% (active)
16 | COc1ccc(-c2csc3ncnc(Nc4cccc(OC)c4)c23)cc1 | 69%
17 | CCN(CC)S(=O)(=O)c1ccc2c(c1)N(CC(=O)N(C)Cc1ccccc1)C(=O)CO2 | 82%
18 | CC1CCc2onc(C(=O)N3CCN(c4cccc(Cl)c4)CC3)c2C1 (configuration not stated) | 69%
19 | COC(=O)c1c(C)sc(-c2c(-c3ccc4c(c3)OCCO4)[nH]c3[nH]c(=O)[nH]c(=O)c23)c1O | 50%
20 | CCC(=O)N1CCc2cc(S(=O)(=O)CCC(=O)N3CCN(c4cccc(C)c4C)CC3)ccc21 | 98%
21 | COc1ccc(CNC(=O)C(CC(C)C)N2Cc3ccccc3C2=O)cc1 (configuration not stated) | 126%
22 | CC1=C(C#N)C(c2cccc(Oc3ccccc3)c2)C2=C(CCCC2=O)N1 (configuration not stated) | 54%
23 | CCOC(=O)c1c(NC(=O)c2cc(-c3cccc(Cl)c3)on2)sc(C)c1C | 56% (active)

Row | Structure (SMILES) | survival
24 | CCCOc1ccc(NC(=O)CC2C(=O)N(c3ccc(C)cc3)C(=O)N2Cc2cccc(OC)c2)cc1 (configuration not stated) | 46% (active)
25 | CC(C(=O)O)N1CCCC1 (configuration not stated) | 94%
26 | COc1ccccc1Oc1nc2c(c(=O)n(C)c(=O)n2C)n1Cc1cccc(Br)c1 | 40% (active)
27 | COc1cccc2cc(-c3nc(Nc4cccc(C)c4)sc3C)c(=O)oc12 | 98%
28 | CC1CCN(S(=O)(=O)c2ccc3c(c2)N(CC(=O)NCCc2ccc(Cl)cc2)C(=O)CO3)CC1 | 87%
29 | CC(NC(=O)c1ccccc1)c1nc2ccccc2n1Cc1ccc(Cl)cc1 (configuration not stated) | 83%
30 | CCC(C)NC(=O)c1c(C)oc2ncn(CC(C)C)c(=O)c12 (configuration not stated) | 79%
31 | CCc1ccc(NC(=O)CC2C(=O)N(c3cccc(OC)c3)C(=O)N2Cc2ccco2)cc1 (configuration not stated) | 25% (active)
32 | CCOC(=O)c1ccccc1NC(=O)c1sc2ncn(CC)c(=O)c2c1C | 68%
33 | O=C(NC1CCCC1)c1ccc2c(c1)OCO2 | 69%
34 | COc1ccc(CCNC(=O)C(=O)NCC(c2ccco2)S(=O)(=O)c2ccccc2)cc1OC (configuration not stated) | 54%
35 | CC1Cc2cc(S(=O)(=O)CCC(=O)NCc3ccccc3Cl)ccc2N1C(=O)C1CC1 (configuration not stated) | 89%
36 | CCCCOc1ccc(NC(=O)CS(=O)CC(=O)Nc2ccc(OC)cc2)cc1 (configuration not stated) | 84%
37 | CCN(CC)c1ccc(-c2nc(-c3ccncc3)no2)cc1[N+](=O)[O-] | 79%
38 | CCOc1ccccc1NC(=O)CSc1nc2c(oc3ccccc32)c(=O)n1-c1ccc(C)c(C)c1 | 88%
39 | COc1ccc(OC)c(CCNC(=O)c2cc3c(s2)-c2c(C)cccc2OC3)c1 | 79%
40 | Cc1ccc(-c2c(CN3CCN(c4cc(C)ccc4C)CC3)csc2C)cc1 | 126%
41 | COc1ccc(S(=O)(=O)N2CCC(c3nnnn3-c3ccccc3)CC2)cc1OC | 80%
42 | O=C(OCC(=O)N1CCc2ccccc21)c1ccccc1 | 92%
43 | CCc1ccc(C(=O)c2cn(CC(=O)Nc3ccc4c(c3)OCO4)c3ccc(Cl)cc3c2=O)cc1 | 72%
44 | COc1ccc(NC(=O)NC2COc3ccccc3C2)cc1Cl (configuration not stated) | 57%
45 | Cc1ccc2nc(N3CCC(C(=O)N4CCN(c5cccc(Cl)c5)CC4)CC3)[nH]c2c1 | 68%
46 | Cc1ccc(-c2nc3ccccc3[nH]2)cc1NC(=O)COc1cccc(C)c1C | 43%

Row | Structure (SMILES) | survival
47 | C=CCSc1nnc(-c2ccccc2)n1-c1ccccc1 | 103%
48 | COc1cc2c(C(=O)N(C)c3cc(Cl)ccc3OC)cn(CC(C)C)c(=O)c2cc1OC | 48% (active)
49 | CC1(c2ccc(Cl)cc2)CC(C)(C)N(C(=O)c2ccccc2)c2ccccc21 (configuration not stated) | -4% (active)
50 | CCCN(C(=O)c1cn(CC(C)C)c(=O)c2cc(OC)c(OC)cc12)c1cccc(C)c1 | 152%
51 | CCN1CCC(N(Cc2ccc3c(c2)OCO3)C(=O)Nc2cc(Cl)ccc2C(=O)OC)CC1 | 126%
52 | Cn1c2ccccc2c2nnc(SCC(N)=O)nc21 | 76%
53 | COc1cc(NC(=O)C2CCN(c3cnc4ccccc4n3)CC2)cc(OC)c1OC | -5% (active)
54 | COc1cccc(OCc2cc(=O)n3cc(C)sc3n2)c1 | 40% (active)
55 | Cc1ccc(C)c(Cn2c(=O)n(C(C)C)c(=O)c3oc4ccccc4c32)c1 | 51% (active)
56 | CCC(NC(=O)Nc1ccc(OC)c(OC)c1)c1c(-n2cccc2)sc2c1CCN(C)C2 (configuration not stated) | 65%
57 | Cc1cc(C)c(S(=O)(=O)NCCc2sc3nc(-c4ccc(F)cc4)nn3c2C)c(C)c1 | 79%
58 | O=C(NCc1nc2ccccc2[nH]1)c1c(F)cccc1F | 56%
59 | CCOC(=O)c1ccc(NC(=O)C2CCCN(c3ccc(Sc4ccc(C)cc4)nn3)C2)cc1 (configuration not stated) | 43%
60 | CCOc1ccc(NC(=O)c2c(NC(=O)Cc3ccccc3)sc3c2CCC(C)C3)cc1 (configuration not stated) | 46%
61 | Cc1ccccc1N1CC(c2nc3ccccc3n2Cc2ccc(Br)cc2)CC1=O (configuration not stated) | 25% (active)
62 | Cn1nc(-c2ccc(OCC(=O)Nc3ccccc3)cc2)c2ccccc2c1=O | 47%
63 | Cc1ccccc1C(=O)Nc1cccc(C(=O)OCc2cc(=O)n3ccsc3n2)c1 | 72%
64 | Cc1ccc(-n2nnnc2CNC(=O)c2cc(C(F)(F)F)cc(C(F)(F)F)c2)cc1C | 0% (active)
65 | COc1cc(C)ccc1OCCSc1nc2ccc(NC(=O)c3ccco3)cc2s1 | 62%
66 | N#C/C(=C\c1ccc(-c2ccccc2C(=O)O)o1)c1nc2ccccc2[nH]1 | 76%
67 | Cc1ccc(NC(=O)c2ccc3nc(Cc4ccccc4)oc3c2)cc1F | 25% (active)
68 | O=C(Nc1cc2c(cc1C(=O)c1ccccc1Cl)OCCO2)c1ccc(Br)cc1 | 66%
69 | Cc1cccc(-n2c3c(cc(-c4nc(-c5ccc(Cl)cc5)cs4)c2=O)C(=O)CC(C)(C)C3)c1 | 62% (active)

Row | Structure (SMILES) | survival
70 | CCNS(=O)(=O)c1cccs1 | 96%
71 | CC(C)Cn1c(=O)c2ccccc2n2c(CCC(=O)Nc3cccc(Cl)c3)nnc12 | 88%
72 | COc1ccc(CNC(=O)c2cc(-c3ccc(OC)cc3)nc3n[nH]c(-c4cccc([N+](=O)[O-])c4)c23)cc1 | 68%
73 | CN(C)CCN(Cc1ccccc1)S(=O)(=O)c1ccc(-c2cc(C(F)(F)F)on2)s1 | 87%
74 | Cc1ccc(-c2nnc(SCc3cccc(C#N)c3)o2)cc1 | 62%
75 | CCOC(=O)c1cnc2c(ccc3ccccc32)c1Nc1cccc(Cl)c1 | 14% (active)
76 | COC(=O)c1cc(OC)c(OC)c(OC)c1NC(=O)c1cc(=O)n(C)c(=O)n1C | 78%
77 | CCCCN1CC(c2nc3ccccc3n2CCCCOc2c(C)cccc2C)CC1=O (configuration not stated) | 46% (active)
78 | Cc1cccc(-c2cc(NC(=O)COc3ccccc3F)n(-c3ccccc3)n2)c1 | 86%
79 | CCc1ccc2oc(C(=O)NCC(c3ccc(OC)cc3)N3CCCCC3)c(C)c2c1 (configuration not stated) | 81%
80 | CN(C)C(=O)CSc1ccc(-c2ccc(F)cc2)nn1 | 92%
81 | OCc1cnc(SCc2ccc(F)cc2)n1Cc1ccc(F)cc1 | 88%
82 | CCS(=O)(=O)c1nc(S(=O)(=O)c2ccc(C)cc2)c(NCC(C)C)s1 | 95%
83 | O=C(O)c1ccc(NS(=O)(=O)c2ccc(Cl)c(C(=O)Nc3ccccc3)c2)cc1 | 73%
84 | Cc1ccc2c(c1)N(C(=O)N1CCC(C(=O)NCc3cccs3)CC1)CC(C)O2 (configuration not stated) | 91%
85 | Cc1ccc(C(=O)NCc2ccccc2)cc1NC(=O)c1nsc2ccccc12 | 84%
86 | COC(=O)Nc1ccc(S(=O)(=O)N2CCCCC2)cc1 | 107%
87 | O=C(CN1C(=O)C(c2ccc(F)cc2)=NC12CCCCCC2)Nc1ccccc1Cl | 84%
88 | CCOC(=O)Cc1csc(NC(=O)CSc2nc3c(C)c(C)ccc3cc2C#N)n1 | 78%
89 | COc1ccc(CCNC(=O)C(=O)NCC(c2ccco2)S(=O)(=O)c2ccc(C)cc2)cc1 (configuration not stated) | 134%
90 | Cc1nc2cccnc2n1-c1cccc(C(=O)NCCN(C)C)c1 | 74%
91 | COc1ccc(CCn2nnnc2CN2CCN(Cc3ccccc3)CC2)cc1OC | 82%
92 | CCc1nn2c(-c3ccco3)ccnc2c1-c1ccccc1 | 84%
